This note sets out measurements from PubChem BioAssay (Tox21).

Values without a mark were called inactive. Results filed as inconclusive are left out. Activity calls are given as the source filed them. Unless noted, calls come from the whole dose curve; as a rule, active = well fitted curve in the direction sought with a large enough effect in the repeat runs; inconclusive = weak or mixed curves; inactive = no such curve, though single readings can be large; an effect the other way counts as inactive or inconclusive.

Assay [1] is described as follows: qHTS assay to identify small molecule agonists of the sonic hedgehog signaling (Shh) pathway (AID 1259368; calls by dose curve;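 note: NIH/3T3-derived 3T3Gli1-Luc cells carrying a stable Gli1-driven firefly luciferase reporter; series mostly up to about 92 µM; nearly all actives have a fitted effect of over 15% in size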). An outline of the steps:
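Mouse fibroblast (NIH/3T3) reporter cells with stably integrated Gli1-Luc were treated 24 hr with compound; firefly luciferase luminescence served as the read-out.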

The nature of assay [2]: qHTS assay to identify small molecule agonists of the androgen receptor (AR) signaling pathway in the presence of an antagonist - cell viability counter screen (AID 1259379).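 Note: MDA-kb2 human breast cancer cells carrying an MMTV luciferase reporter; series mostly up to about 92 µM; nearly all actives have a fitted effect of over 25% in size.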 An outline of the steps:
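A CellTiter-Fluor read-out measured viability of MDA-kb2 reporter cells (MMTV promoter with AR and GR response elements). Treatment: nilutamide 3.0uM final with compounds at 15 concentrations, 16 hr, 37C, 0% CO2.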
Background: qHTS replaces the single test concentration by a dilution series.

A short description of assay [3]: qHTS assay to identify small molecule antagonists of the estrogen receptor beta (ER-beta) signaling pathway - cell viability counter screen (AID 1259382). Note: nearly all actives have a fitted effect of over 55% in size. Note: potency is the fitted concentration of half-maximal effect. Put shortly: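 Agonist-stimulated (1nM E2) ER-beta-UAS-bla HEK293T cells are incubated with library compounds for 16 hr at 37C. Cell viability is then assessed in the reporter-assay wells by adding CellTiter-Glo and reading luminescence after 30 min.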

Assay [4] has as its target Estrogen receptor (Homo sapiens) (UniProt P03372). The experiment in a line: qHTS assay to identify small molecule agonists of the estrogen receptor alpha (ER-alpha) signaling pathway in the presence of an antagonist (AID 1259383; calls by dose curve; note: top concentration of the series differs between compounds; nearly all actives have a fitted effect of over 15% in size). An outline of the steps: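 Using VM7Luc4E2 cells seeded 24hr before treatment, antagonist ICI-182,780 (10.0nM final) was added, followed by compounds at 15 concentrations. Plates incubated 22hr; ONE-Glo luminescence quantified reporter activity.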

The nature of assay [5]: qHTS assay to identify small molecule agonists or antagonists of the thyroid stimulating hormone receptor (TSHR) signaling pathway - wild type cell line counter screen (AID 1259384; calls by dose curve). Put shortly: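 Wild-type HEK293 cells were plated 18 h at 37 C/5% CO2, pin-dosed with compound plus Ro20-1724 medium, held 30 min at room temperature, then given cAMP-d2 and anti-cAMP-cryptate; fluorescence was read after 1 h. Fifteen concentrations, triplicate.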

Assay [6] concerns the target Thyrotropin receptor (Homo sapiens) (UniProt P16473). As to the kind of experiment: qHTS assay to identify small molecule antagonists of the thyroid stimulating hormone receptor (TSHR) signaling pathway (AID 1259385; calls by dose curve; note: nearly all actives have a fitted effect of over 20% in size). An outline of the steps:
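TSHR-HEK293 cells were plated and held 18 h at 37C/5% CO2, then given compound plus Ro20-1724 and stimulated with TSH at 1.5 ng/mL final. After 30 min at room temperature, cAMP was detected with cAMP-d2/anti-cAMP-cryptate (1 h) by fluorescence.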

The nature of assay [7]: qHTS assay to identify small molecule agonists of the estrogen receptor alpha (ER-alpha) signaling pathway in the presence of an antagonist - cell viability counter screen (AID 1259386).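 Note: series mostly up to about 92 µM; cells exposed to compounds for 22 h at 37 °C before the viability read; nearly all actives have a fitted effect of over 30% in size.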 Put shortly:
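ICI-182,780 at 10.0nM final accompanies the compound titration (15 concentrations, 22hr, 37C) on VM7Luc4E2 cells. The CellTiter-Fluor fluorescence readout runs in the same wells as the luciferase assay.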

Assay [8] concerns the target Progesterone receptor (Homo sapiens) (UniProt P06401). As to the kind of experiment: qHTS assay to identify small molecule agonists of the progesterone receptor (PR) signaling pathway (AID 1346784; calls by dose curve; note: nearly all actives have a fitted effect of over 30% in size). Put shortly:
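Compounds were tested for PR agonism in HEK 293T cells bearing a beta-lactamase gene under UAS control. Treatment lasted 16 hr at 37C; signal came from fluorescence of a FRET substrate.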

Assay [9] is described as follows: qHTS assay to identify small molecule antagonists of the TGF-beta/Smad signaling pathway - cell viability counter screen (AID 1346824). Note: nearly all actives have a fitted effect of over 50% in size. An outline of the steps:
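SBE-bla HEK 293T cells were plated overnight at 37 C, then given compounds in DMSO plus TGF-beta1 (added as 0.25 ng/mL solution) for 5 hr. After the bla read, CellTiter-Glo was added to the same wells and luminescence read after 30 min at room temperature.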

A short description of assay [10]: qHTS assay to identify small molecule agonists of the TGF-beta/Smad signaling pathway - cell viability counter screen (AID 1346829). Note: top concentration of the series differs between compounds; nearly all actives have a fitted effect of over 45% in size. An outline of the steps:
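After overnight seating at 37 C and 5% CO2, reporter cells got compounds for 5 hr and FRET substrate for 2 hr; cell viability then came from CellTiter-Glo luminescence.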

Assay [11] is described as follows: qHTS assay to identify small molecule agonists of the TGF-beta/Smad signaling pathway (AID 1346859; active = well fitted activation curve with a large enough effect in the signal ratio in the repeat runs, not every such curve was filed as active; the % refers to the signal ratio; note: series mostly up to about 77 µM). Put shortly: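 Each well held 4,000 SBE-bla HEK 293T cells incubated overnight before compound addition; 5 hr later the cleavable FRET substrate went on for 2 hr at room temperature, and fluorescence was read at two emissions.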
For assay [12], the target named is Thyrotropin-releasing hormone receptor (Homo sapiens) (UniProt P34981). The experiment in a line: qHTS assay to identify small molecule antagonists of the thyrotropin-releasing hormone receptor (TRHR) signaling pathway (AID 1346877; active = well fitted inhibition curve with a large enough effect in the repeat runs, not every such curve was filed as active; note: series mostly up to about 51 µM). Put shortly: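 Screening used HEK293 cells engineered with TRHR, with a brief 5 min room-temperature compound exposure preceding addition of TRH to 1 nM. The read-out was kinetic calcium-dye fluorescence, concentration-response from 15 doses in triplicate.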
Sequence of Thyrotropin-releasing hormone receptor (Homo sapiens) (P34981 whole entry, looked up): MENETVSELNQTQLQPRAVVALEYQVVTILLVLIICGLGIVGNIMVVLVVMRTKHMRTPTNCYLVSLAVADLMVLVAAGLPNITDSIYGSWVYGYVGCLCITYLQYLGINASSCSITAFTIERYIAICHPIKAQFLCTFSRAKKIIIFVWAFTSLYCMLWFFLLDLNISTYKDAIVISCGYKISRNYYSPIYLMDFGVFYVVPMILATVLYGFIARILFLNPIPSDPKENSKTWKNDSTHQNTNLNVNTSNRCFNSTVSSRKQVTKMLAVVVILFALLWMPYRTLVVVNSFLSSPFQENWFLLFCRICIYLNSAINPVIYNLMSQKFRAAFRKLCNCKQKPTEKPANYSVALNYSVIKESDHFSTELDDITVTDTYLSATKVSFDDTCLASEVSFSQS

A short description of assay [13]: qHTS assay to identify small molecule antagonists of the sonic hedgehog signaling (Shh) pathway (AID 1259369; calls by dose curve; note: nearly all actives have a fitted effect of over 45% in size). Put shortly:
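Conditioned medium drives Shh signalling in 3T3Gli1-Luc cells; compounds in DMSO co-applied, 24hr at 37 C, then luciferase luminescence.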

Assay [14] concerns the target Estrogen receptor beta (Homo sapiens) (UniProt Q92731). The experiment in a line: qHTS assay to identify small molecule agonists of the estrogen receptor beta (ER-beta) signaling pathway (AID 1259377; active = well fitted activation curve with a large enough effect in the signal ratio in the repeat runs, not every such curve was filed as active; the % refers to the signal ratio). An outline of the steps: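 Read-out: beta-lactamase FRET fluorescence. Cell line: ER-beta-UAS-bla HEK293T in 2% charcoal-stripped FBS. Exposure: 16 hr at 37C. Substrate step: 2 h at room temperature.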

The target is the same in assay [15]. The experiment in a line: qHTS assay to identify small molecule antagonists of the estrogen receptor beta (ER-beta) signaling pathway (AID 1259378; active = well fitted inhibition curve with a large enough effect in the signal ratio in the repeat runs, not every such curve was filed as active; the % refers to the signal ratio; note: potency is the fitted concentration of half-maximal effect). Put shortly: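 ER-beta-UAS-bla HEK293T (GripTite) cells in 2% charcoal-stripped FBS medium were preincubated 6 hr at 37C, dosed with compound, then stimulated with 1 nM E2 (final) for 16 hr; beta-lactamase reporter read by B/G FRET fluorescence after 2 hr substrate loading.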

The nature of assay [16]: qHTS assay to identify small molecule agonists of the estrogen receptor beta (ER-beta) signaling pathway - cell viability counter screen (AID 1259380). Note: nearly all actives have a fitted effect of over 30% in size. Note: potency is the fitted concentration of half-maximal effect. An outline of the steps:
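Cells used were ER-beta-UAS-bla HEK293T in medium with 2% charcoal-stripped FBS. They were treated for 16 hr at 37C. Viability came from CellTiter-Glo luminescence.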

The target of assay [17] is Progesterone receptor (Homo sapiens) (UniProt P06401). As to the kind of experiment: qHTS assay to identify small molecule antagonists of the progesterone receptor (PR) signaling pathway (AID 1346795; active = well fitted inhibition curve with a large enough effect in the signal ratio in the repeat runs, not every such curve was filed as active; the % refers to the signal ratio; note: potency is the fitted concentration of half-maximal effect). Put shortly:
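In HEK293T cells bearing the PR-UAS-bla reporter, compound effects on promegestone-driven (1 nM) beta-lactamase expression are assessed after 16 hr using a fluorescent FRET substrate incubated 2 hr at room temperature.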

Assay [18] in a line: qHTS assay to identify small molecule antagonists of the progesterone receptor (PR) signaling pathway - cell viability counter screen (AID 1346798). Note: series mostly up to about 92 µM; nearly all actives have a fitted effect of over 50% in size. Put shortly:
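Following a 4 hr attachment, PR-UAS-bla HEK293T cells in charcoal-stripped FBS medium were exposed to compounds with R5020 for 16 hr; CellTiter-Glo was added and luminescence read after 30 min at room temperature.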

The nature of assay [19]: qHTS assay to identify small molecule agonists of the progesterone receptor (PR) signaling pathway - cell viability counter screen (AID 1346799; calls by dose curve; note: nearly all actives have a fitted effect of over 45% in size). Put shortly:
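Here, 3,000 PR-UAS-bla HEK293T cells per well were treated with compounds for 16 hr after a 6 hr preincubation at 37C and 5% CO2; cell viability is the CellTiter-Glo luminescence signal.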

Sequence of Estrogen receptor (Homo sapiens) (P03372 whole entry, looked up): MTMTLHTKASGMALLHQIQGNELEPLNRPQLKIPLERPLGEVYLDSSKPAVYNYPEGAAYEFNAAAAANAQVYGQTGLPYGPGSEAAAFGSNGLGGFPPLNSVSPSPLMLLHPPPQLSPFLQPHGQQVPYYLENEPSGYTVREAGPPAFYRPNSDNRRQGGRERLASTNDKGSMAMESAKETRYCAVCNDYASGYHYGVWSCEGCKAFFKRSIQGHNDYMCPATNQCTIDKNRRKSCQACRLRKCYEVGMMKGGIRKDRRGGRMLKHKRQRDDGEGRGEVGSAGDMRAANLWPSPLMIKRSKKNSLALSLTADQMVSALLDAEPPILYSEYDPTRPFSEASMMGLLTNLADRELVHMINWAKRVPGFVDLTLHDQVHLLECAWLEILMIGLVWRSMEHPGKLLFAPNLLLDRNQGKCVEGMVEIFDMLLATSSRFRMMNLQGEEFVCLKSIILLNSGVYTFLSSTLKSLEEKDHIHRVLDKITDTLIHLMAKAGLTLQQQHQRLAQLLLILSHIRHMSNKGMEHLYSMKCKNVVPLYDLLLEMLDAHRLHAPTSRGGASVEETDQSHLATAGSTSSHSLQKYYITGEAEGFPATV
Sequence of Progesterone receptor (Homo sapiens) (P06401 whole entry, looked up): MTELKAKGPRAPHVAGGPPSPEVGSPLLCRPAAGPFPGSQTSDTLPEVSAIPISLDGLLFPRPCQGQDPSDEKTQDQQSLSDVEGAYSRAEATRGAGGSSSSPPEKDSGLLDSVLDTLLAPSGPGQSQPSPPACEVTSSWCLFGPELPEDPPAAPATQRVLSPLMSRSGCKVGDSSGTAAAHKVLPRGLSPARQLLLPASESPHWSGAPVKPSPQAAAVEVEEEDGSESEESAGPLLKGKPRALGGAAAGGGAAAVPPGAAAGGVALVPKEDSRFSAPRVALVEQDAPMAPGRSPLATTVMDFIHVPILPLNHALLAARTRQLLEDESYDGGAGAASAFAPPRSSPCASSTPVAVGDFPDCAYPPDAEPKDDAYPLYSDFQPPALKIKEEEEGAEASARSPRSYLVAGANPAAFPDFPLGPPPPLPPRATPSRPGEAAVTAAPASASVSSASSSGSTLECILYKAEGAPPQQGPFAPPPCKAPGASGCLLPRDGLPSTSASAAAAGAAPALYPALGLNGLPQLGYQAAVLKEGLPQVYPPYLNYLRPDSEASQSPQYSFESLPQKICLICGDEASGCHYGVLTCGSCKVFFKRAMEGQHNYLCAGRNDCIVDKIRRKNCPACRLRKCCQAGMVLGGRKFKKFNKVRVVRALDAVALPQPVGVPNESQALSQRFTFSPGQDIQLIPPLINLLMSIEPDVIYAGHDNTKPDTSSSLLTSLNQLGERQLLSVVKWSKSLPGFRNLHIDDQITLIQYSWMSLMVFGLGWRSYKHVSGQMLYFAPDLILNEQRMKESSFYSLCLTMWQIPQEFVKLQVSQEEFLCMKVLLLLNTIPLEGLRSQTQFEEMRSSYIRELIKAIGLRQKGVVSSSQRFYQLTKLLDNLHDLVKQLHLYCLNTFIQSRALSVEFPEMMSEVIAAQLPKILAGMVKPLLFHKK
Sequence of Thyrotropin receptor (Homo sapiens) (P16473 whole entry, looked up): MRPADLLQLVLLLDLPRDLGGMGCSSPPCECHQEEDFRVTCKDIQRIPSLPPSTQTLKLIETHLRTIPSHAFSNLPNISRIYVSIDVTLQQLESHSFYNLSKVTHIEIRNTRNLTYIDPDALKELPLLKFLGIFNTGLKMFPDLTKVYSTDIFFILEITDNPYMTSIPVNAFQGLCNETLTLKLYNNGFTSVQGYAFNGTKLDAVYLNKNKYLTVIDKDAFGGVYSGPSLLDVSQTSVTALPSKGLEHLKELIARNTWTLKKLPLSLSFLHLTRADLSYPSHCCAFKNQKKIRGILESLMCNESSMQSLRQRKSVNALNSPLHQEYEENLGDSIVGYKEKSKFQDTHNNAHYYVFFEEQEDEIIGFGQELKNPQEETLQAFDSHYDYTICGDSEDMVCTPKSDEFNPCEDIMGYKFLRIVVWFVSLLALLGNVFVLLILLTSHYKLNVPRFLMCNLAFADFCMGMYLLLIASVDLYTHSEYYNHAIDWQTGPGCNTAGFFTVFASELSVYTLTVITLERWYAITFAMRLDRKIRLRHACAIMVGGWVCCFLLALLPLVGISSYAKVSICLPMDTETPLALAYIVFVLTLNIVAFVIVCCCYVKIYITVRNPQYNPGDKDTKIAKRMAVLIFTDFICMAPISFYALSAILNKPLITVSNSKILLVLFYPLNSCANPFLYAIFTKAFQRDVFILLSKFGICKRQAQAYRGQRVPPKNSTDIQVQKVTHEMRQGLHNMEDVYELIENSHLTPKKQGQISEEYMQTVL
Sequence of Estrogen receptor beta (Homo sapiens) (Q92731 whole entry, looked up): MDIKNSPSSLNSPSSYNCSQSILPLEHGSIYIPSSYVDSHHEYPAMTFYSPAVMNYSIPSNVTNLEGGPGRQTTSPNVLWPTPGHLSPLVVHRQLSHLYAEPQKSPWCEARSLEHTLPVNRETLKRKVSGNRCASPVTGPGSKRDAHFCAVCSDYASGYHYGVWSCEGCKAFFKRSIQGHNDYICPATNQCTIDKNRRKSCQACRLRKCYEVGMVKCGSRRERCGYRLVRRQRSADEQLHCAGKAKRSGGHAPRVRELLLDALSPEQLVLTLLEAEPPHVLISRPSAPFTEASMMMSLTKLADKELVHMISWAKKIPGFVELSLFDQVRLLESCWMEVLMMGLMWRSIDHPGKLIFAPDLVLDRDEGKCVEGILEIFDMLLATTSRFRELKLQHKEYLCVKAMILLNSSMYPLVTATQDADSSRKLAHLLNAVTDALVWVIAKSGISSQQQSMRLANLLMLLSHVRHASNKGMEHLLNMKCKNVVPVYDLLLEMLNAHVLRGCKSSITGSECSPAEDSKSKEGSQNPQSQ

As for `COc1nn(CSP(=S)(OC)OC)c(=O)s1`, the Potency result in [1], in [2], in assay [3], in assay [4], in assay [6] and in assay [7] was “inactive” each time. Besides, the Potency result in [8], in [9], in [10] and in assay [12] was “inactive” in each case. The result in assay [5] and in assay [11] was inactive.

Consider `CC(C)N(CCC(C(N)=O)(c1ccccc1)c1ccccn1)C(C)C` (stereo not drawn), for which the Potency entry in assay [13], in assay [14], in [15], in assay [2], in assay [16] and in assay [3] was “inactive” throughout. The Potency result in assay [6], in assay [7], in assay [8], in [17], in assay [18] and in assay [19] was “inactive” in each case. Besides, the Potency result in [9] and in assay [10] was “inactive” each time. Moreover, the outcome in [5] and in [11] was inactive.

Turning to `Cn1sc(Cl)cc1=O`, the Potency result in assay [13], in [14], in assay [15], in assay [2], in [16] and in assay [3] was “inactive” in each case. In addition, the Potency result in [4], in assay [6], in [7], in assay [8], in [17] and in assay [18] was “inactive” throughout. Besides, the Potency entry in assay [9], in [10] and in assay [12] was “inactive” each time. Moreover, the molecule was classed as inactive in [5] and in assay [11].

Consider `CCOP(=S)(OCC)SCn1nnc2ccccc2c1=O`, for which the Potency entry in assay [1], in assay [14], in assay [16], in assay [3], in assay [4] and in assay [6] was “inactive” each time. Moreover, the Potency result in assay [8], in [9], in assay [10] and in assay [12] was “inactive” throughout. In addition, the Potency in [15] is 68.6 µM (active); in [17], 27.3 µM (active). The molecule was classed as inactive in [5] and in [11].

As to `CC(O)(CS(=O)(=O)c1ccc(F)cc1)C(=O)Nc1ccc(C#N)c(C(F)(F)F)c1` (stereo not drawn), the Potency result in assay [1], in assay [14], in [2], in assay [4], in assay [7] and in assay [8] was “inactive” each time. In addition, the Potency result in assay [18], in [19], in assay [9], in assay [10] and in assay [12] was “inactive” in each case. The Potency in assay [16] is 31.8 µM (active); in assay [3], 28.3 µM (active). Also, the call in [11] was inactive.

For `CCOP(=S)(OCC)SCSCC`, the Potency entry in assay [13], in assay [14], in assay [15], in [2], in [16] and in assay [3] was “inactive” throughout. Moreover, the Potency entry in assay [4], in [6], in [7], in assay [8], in assay [18] and in [19] was “inactive” in each case. The Potency result in assay [9], in [10] and in assay [12] was “inactive” each time. Further, the result in assay [5] and in assay [11] was inactive.

Regarding `CC(C)(OO)c1ccccc1`, the Potency result in assay [1], in assay [2], in assay [16], in assay [3], in assay [6] and in assay [7] was “inactive” throughout. In addition, the Potency result in assay [8], in assay [17], in assay [18], in assay [19], in [9] and in assay [10] was “inactive” each time. Further, the Potency entry in assay [12] was “inactive”. The result in [5] and in assay [11] was inactive.

With `OCCCBr`, the Potency entry in assay [1], in [2], in [16], in [3], in assay [6] and in [7] was “inactive” throughout. For the same molecule, the Potency result in [8], in assay [9], in assay [10] and in assay [12] was “inactive” in each case. In addition, the result in assay [5] and in assay [11] was inactive.

With `O=C(O)COc1ccc(Cl)cc1`, the Potency result in [13], in [14], in assay [15], in assay [2], in assay [16] and in assay [3] was “inactive” each time. In addition, the Potency result in assay [6], in assay [7], in [8], in [17], in [18] and in [19] was “inactive” each time. Moreover, the Potency entry in assay [9], in assay [10] and in [12] was “inactive” each time. Also, the call in assay [5] was inactive.
